# Shown are actives, neighbours in structure and some others; about 9% of the full set was active somewhere.
# PLK1 PBD block = PLK1 (human) polo-box domain binding inhibition; AID 720504; P53350; Potency, µM, for inactives: max response, negative = inhibition, actives largely listed as inhibitors; 360,000 compounds, 2.8% hits; Plk1 PBD binding of FITC phosphopeptide, fluorescence polarization; also: series mostly up to about 57 µM; % is scaled to controls: 0 for no effect and ±100 for the full control effect; nearly all actives have a fitted effect of over 65% in size
# JMJD2A Tudor inh = blocks the human JMJD2A Tudor domain; AlphaScreen JMJD2A-Tudor / H3K4me3 peptide binding; Potency, µM (titrated, usually from 114 µM), inactives show at the highest dose activity change, negative = inhibition, usual class: inhibitors; 390,000 compounds, 4.4% hits; also: % is scaled to controls: 0 for no effect and ±100 for the full control effect; nearly all actives have a fitted effect of over 50% in size
# HP1b binding inh = HP1-beta chromodomain-methylated histone interaction inhibition. AlphaScreen HP1-beta / biotin-H3K9me3 peptide binding. Potency, µM (top dose mostly 114 µM), for the others: at the highest dose activity change, negative = inhibition, actives largely listed as inhibitors. 390,000 compounds, 0.56% hits; also: nearly all actives have a fitted effect of over 70% in size
# Target sequence (P83916 whole entry, looked up): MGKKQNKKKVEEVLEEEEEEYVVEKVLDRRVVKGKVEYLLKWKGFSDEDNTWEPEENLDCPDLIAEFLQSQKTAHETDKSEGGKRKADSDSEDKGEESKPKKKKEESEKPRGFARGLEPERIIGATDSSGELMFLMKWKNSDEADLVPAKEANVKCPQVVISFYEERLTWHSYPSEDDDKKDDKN
#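 AlphaScreen: HP1-beta (50 nM) preformed 30 min with biotin-H3(1-18)K9me3 peptide (50 nM) in PBS pH 7.4, 0.01% Tween-20. Compound added for 30 min at RT, then streptavidin donor/nickel chelate acceptor beads (10 ug/mL) for 30 min.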
# BAZ2B block = blocks human BAZ2B. Potency, µM (top dose mostly 114 µM), inactives show top-dose activity change, negative = inhibition, actives largely listed as inhibitors. AlphaScreen BAZ2B-H3K14Ac peptide displacement. 360,000 compounds, 4.4% hits. Q9UIF8; also: % is scaled to controls: 0 for no effect and ±100 for the full control effect; nearly all actives have a fitted effect of over 60% in size
#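 AlphaScreen displacement: compounds (up to 110uM) incubated 30 min at room temperature with a preformed 50 nM BAZ2B/50 nM biotinylated H3K14Ac peptide complex in PBS pH 7.4 with Tween-20. Donor and acceptor beads at 10 ug/mL final added, 20 min light-protected before reading.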
# ALOX12 inh = inhibitors of human 12S-lipoxygenase ALOX12. P18054. purified 12hLO, xylenol orange hydroperoxide absorbance. Potency, µM (highest dose often 108 µM), without a hit: at the top dose activity change, negative = inhibition, actives largely listed as inhibitors. 580,000 compounds, 1.1% hits. AID 1671190; also: % is scaled to controls: 0 for no effect and ±100 for the full control effect
#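 Purified human 12hLO at 150 nM in 25 mM Hepes, 0.01% Triton X-100, pH 7.0, preincubated 15 min at room temperature with compound. Reaction started with 40 uM arachidonic acid, 30 min at room temperature. Hydroperoxide measured by Fe-xylenol orange, 573/405 nm absorbance ratio.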
# G9a block = blocks human histone lysine methyltransferase G9a | Q96KQ7 | 350,000 compounds, 8.8% hits | G9a H3K9 monomethylation, AlphaScreen, 2 h | Potency, µM (top dose mostly 102 µM), for inactives: at the top dose activity, negative = inhibition, hits mostly inhibitors | AID 504332; also: % is scaled to controls: 0 for no effect and ±100 for the full control effect; nearly all actives have a fitted effect of over 75% in size
# Target sequence (Q96KQ7 913-1193 limits assumed): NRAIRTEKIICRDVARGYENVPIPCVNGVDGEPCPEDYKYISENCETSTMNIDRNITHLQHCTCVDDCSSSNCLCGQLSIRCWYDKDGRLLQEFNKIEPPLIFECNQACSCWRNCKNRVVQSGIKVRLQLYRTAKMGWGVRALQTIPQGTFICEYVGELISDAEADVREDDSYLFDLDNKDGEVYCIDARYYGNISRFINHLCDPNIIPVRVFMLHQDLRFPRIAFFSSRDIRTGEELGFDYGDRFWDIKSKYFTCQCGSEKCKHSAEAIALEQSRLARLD
#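 Chemiluminescent proximity detection of H3K9 monomethylation, read after 10 min bead incubation in the dark. Reaction: 20 nM G9a, 500 nM biotin-H3K9 peptide, 20 uM SAM cofactor, 2 h, room temperature, following 15 min enzyme-compound preincubation.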
# * marks the source's active call; other numbers are inactive results; ? = inconclusive; · = no result shown; [ ] = another dose, or the depositor's remark. Calls follow the shape of the dose curve; as a rule, active = well fitted curve in the direction sought with a large enough effect; inconclusive = small, poorly fitted or top-dose-only effect, or another doubt; inactive = no such curve, though single readings can be large; an effect the other way counts as inactive or inconclusive. Potency is read from the fitted curve at half-maximal effect.
SMILES,PLK1 PBD block,JMJD2A Tudor inh,HP1b binding inh,BAZ2B block,ALOX12 inh,G9a block
NS(=O)(=O)c1ccc(NC(=S)N2CCN(c3ccccc3)CC2)cc1,?,-16.6%,-11.3%,-3.4%,3.2%,?
CCOC(=O)c1sc(NC(=O)CNCc2ccccn2)c(C(=O)OCC)c1C,-9.6%,?,9.3%,28.2µM*,-15.7%,·
COc1ccc(Br)cc1CN1CCN(C(=O)c2ccco2)CC1,6.0%,7.08µM*,31.6µM*,28.2µM*,0.501µM*,10µM*
CCOC(=O)[C@]12Cc3c(cc(OC)c(OC)c3OC)[C@H]1N(Cc1ccccc1)C(=O)c1cc(F)c(F)cc12,?,·,·,·,0.0%,·
Cc1ccc(CNC(=O)CN2CCCC(C)C2)cc1 (configuration not stated),-4.3%,-3.8%,20.3%,35.2%,-24.3%,12.6%
O=C(/C=C/c1ccco1)Nc1ccc(F)cc1,·,?,?,?,7.1%,-24.1%[12.7 µM]
CCN1c2ccccc2N(C)C1(C)c1ccccc1 (configuration not stated),1.68µM*,8.91µM*,31.6µM*,28.2µM*,·,2.51µM*
CN1CC2(CCN(C(=O)Cc3cccc(F)c3)CC2)CC1C(=O)N1CCOCC1 (configuration not stated),·,·,·,·,52.0%,·
COC(=O)CSc1nnc(CNc2ccc(Cl)cc2)n1Cc1ccccc1,-16.3%,-20.9%,6.8%,?,20.7%,56.2µM*
COc1ccc(-c2nc(S(=O)(=O)c3ccc(C)cc3)c(N3CCCC3)o2)cc1,?,?,79.4µM*,-24.5%,?,?
CCCC(=O)C1=C(N2CCCC2)CC(C)(C)C(C(=O)OC)C1=O (configuration not stated),0.8%,-10.3%,31.4%,2.8%,181.1%,·
CSc1ccc(/C=C2\C(=N)N3N=C(CC(=O)N4CCOCC4)SC3=NC2=O)cc1,?,-11.6%,14.9%,-15.3%,-23.6%,-17.2%
S=c1[nH]nc(-c2ccccc2Br)n1Cc1ccccc1,-5.7%,-74.2%,-10.7%,-2.7%,?,·
Cc1cc(NC(=O)CSc2ccc(Cl)cc2)no1,5.32µM*,18.6%,45.9%,8.2%,?,-3.3%[12.7 µM]
O=C(NCCc1ccccc1)C1CC(=O)N(c2n[nH]c3ccccc23)C1 (configuration not stated),·,·,·,·,21.1%,·
CC(=O)Nc1ccc(NC(=O)Cc2ccc(-c3ccccc3)cc2)cc1,-9.2%,-15.6%,12.6%,15.4%,-29.8%,·
COc1ccc(NC(=O)CN(C)C(=O)c2cc(-c3ccco3)nc3ccccc23)cc1,?,14.1µM*,44.7µM*,31.6µM*,?,-2.7%[0.501 µM]
COc1ccccc1CC(=O)NC1CCC(C)CC1 (configuration not stated),-21.8%,-9.0%,21.9%,-25.6%,-2.3%,-14.9%
CC1CCN(S(=O)(=O)c2ccc3c(c2)N(CC(=O)NCc2cccnc2)C(=O)CS3)CC1,26.7µM*,?,4.8%,1.6%,-6.5%,-5.3%
COc1ccc(OC)c(S(=O)(=O)N/N=C(/C)c2ccc3c(c2)OCO3)c1,1.9%,-1.4%,48.7%,-12.7%,0.0%,31.6µM*
CCOc1cc(S(=O)(=O)N(CC)CC)ccc1Cl,3.0%,32.4%,57.4%,1.5%,-4.9%,31.6%
O=C(NCC1CCCO1)c1nc2c(nnn2Cc2ccc(F)cc2)c(=O)[nH]1 (configuration not stated),2.1%,?,27.2%,-17.2%,?,50.1µM*
Cc1ccc(C(=O)NCCn2ccc3ccccc32)cc1[N+](=O)[O-],-25.2%,79.4µM*,-15.2%,·,-52.2%,-44.0%
Cc1cc(C)n(-c2nc(N(C)C)nc(N3CCOCC3)n2)n1,-6.6%,-16.3%,11.6%,-8.4%,0.7%,10.6%
O=C1CCC([N+](=O)[O-])C(c2cccc([N+](=O)[O-])c2)N1 (configuration not stated),-5.5%,-2.8%,23.3%,-3.8%,-2.2%,-2.1%[59 µM]
Cc1nnc(SCc2cc([N+](=O)[O-])cc3c2OCOC3)n(N)c1=O,2.9%,-9.0%,40.9%,-2.8%,3.4%,1.8%
Cc1ccc(C(=O)OCC(=O)NC(=O)c2cccn2C)cc1[N+](=O)[O-],26.7µM*,-2.9%[11.4 µM],1.3%,3.1%,?,2.2%
Cc1ccc(C2C(C#N)=C(N)SC(N)=C2C#N)cc1,33.3%,?,8.4%,-7.0%,?,44.7µM*
